Shown is part of a subset that was picked to be rich in hits.
Methyltransferases – Primary Screen for Target Class Profiling of Small Molecule Inhibitors of Methyltransferases. purified enzyme, MTase-Glo SAH luminescence; stronger effect = lower value. calls only at 40 µM. actives 3.9% (n = 25,000). AID 1745853, 2022; call rule not given here
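Each enzyme was reacted with SAM and its substrate, with compounds tested once at 40 uM; SAH formed was read by MTase-Glo luminescence.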
Numbers without * were called inactive; ! = not active in a repeat. % is scaled to controls: 0 for no effect and ±100 for the full control effect.

`c1cc(NC2CCNCC2)nc(-c2cnc3ccccn23)c1` gave Methyltransferases active.
Screening Cc1ccc(C(=O)Cn2nc3n(CC(C)C)c(=O)c4ccc(C(=O)NC(C)C)cc4n3c2=O)cc1 returned Methyltransferases inactive.
Nc1nc(-n2cc(C(=O)O)c(=O)c3cc(F)c(N4CC(O)C4)c(Cl)c32)c(F)cc1F was read as Methyltransferases active.
NS(=O)(=O)c1cccc2c1c([N+](=O)[O-])cc1nc(O)c(O)nc12 was read as Methyltransferases active.
`CCC(C(=O)N1CCN(c2ccccc2)CC1)n1ccc2cc(S(=O)(=O)N3CCCCC3)ccc21` (stereo not drawn) gave Methyltransferases inactive.
COc1ccc2cc3n(c2c1)CC(C)(C(=O)NC1CCCCCC1)N(Cc1ccco1)C3=O (stereo not drawn) was read as Methyltransferases inactive.
`O=C(Cn1ccc2cc(S(=O)(=O)N3CCCCC3)ccc21)NC1CCN(Cc2ccccc2)CC1` gave Methyltransferases inactive.
`CCCCN1C(=O)c2cc(C(=O)Nc3c(C)cc(C)cc3C)nn2CC1(C)C(=O)NC1CCCC1` (stereo not drawn) gave Methyltransferases inactive.
For Cc1cccc(-c2[nH]c(CNc3ccccc3F)nc2-c2ccc3ncnn3c2)n1 the results were Methyltransferases inactive.
For CC(C)CCNC(=O)C1(C)Cn2nc(C(=O)NCc3cccnc3)cc2C(=O)N1C (stereo not drawn) the results were Methyltransferases inactive.
CCc1ccc(-c2cc3n(n2)CC(C)(C(=O)NC2CCCCC2)N(C2CCCC2)C3=O)cc1 (stereo not drawn) was read as Methyltransferases inactive.
`Cn1cc(-c2ccncc2)cc1C(=O)N1CCN(c2ccc(F)cc2)CC1` gave Methyltransferases inactive.
Screening COc1ccc(OC)c(CCNC(=O)Cn2ccc3cc(S(=O)(=O)N4CCCC4)ccc32)c1 returned Methyltransferases inactive.
Screening CCCN1C(=O)c2cc(C(=O)NCC)nn2CC1(C)C(=O)NC1CCCC1 (stereo not drawn) returned Methyltransferases inactive.
COc1ccc(C2c3cccn3-c3sc4c(c3CN2C(=O)NCc2ccc(F)cc2)CCCC4)cc1 (stereo not drawn) was read as Methyltransferases inactive.
`CCCn1c(=O)c2ccc(C(=O)NC3CCCCC3)cc2n2c(=O)n(CC(=O)Nc3ccc(C)cc3)nc12` gave Methyltransferases inactive.
COc1cc2c(cc1-c1c(C)noc1C)ncc1[nH]c(=O)n(C(C)c3ccccn3)c12 (stereo not drawn) was read as Methyltransferases active!.
COCCN1C(=O)c2nc3ccccc3n2CC1(C)C(=O)NC1CCCCC1C (stereo not drawn) was read as Methyltransferases inactive.
C/C(=N\N=C(N)N)c1cc(NC(=O)CCCCCCCCC(=O)Nc2cc(/C(C)=N/N=C(N)N)cc(/C(C)=N/N=C(N)N)c2)cc(/C(C)=N/N=C(N)N)c1 was read as Methyltransferases active.
Screening O=C(NCC1CC1)c1nc2c(o1)CCN(CCCc1ccccc1)CC2 returned Methyltransferases inactive.
CCn1c(=O)n(CC)c2cc(S(=O)(=O)Nc3ccccc3)ccc21 was read as Methyltransferases inactive.
For CCOc1ccc(OCC)c(NS(=O)(=O)c2ccc3[nH]c4c(c3c2)CCCC4)c1 the results were Methyltransferases inactive.
`Cc1ccc(CN2CCC(CNc3cc(C4CC(O)C4)ncn3)CC2)o1` (stereo not drawn) gave Methyltransferases inactive.
Screening Cc1ccc(Cl)cc1N1CCN(C(=O)CCc2nnc3n(CC(C)C)c(=O)c4ccccc4n23)CC1 returned Methyltransferases inactive.
`Cc1ccc(N2C(=O)CSc3c(c4ccccc4n3C)C2C(=O)NCc2ccccc2)cc1Cl` (stereo not drawn) gave Methyltransferases inactive.
For O=C1NC2(CCN(Cc3ccccc3)C2)COc2ccccc21 (stereo not drawn) the results were Methyltransferases inactive.
CC1(CO)CC[C@]2(C(=O)O[C@@H]3O[C@H](CO)[C@@H](O)[C@H](O)[C@H]3O)CC[C@]3(C)C(=CCC4[C@@]5(C)C[C@H](O)[C@H](O[C@@H]6OC[C@@H](O)[C@H](O)[C@H]6O)[C@@](C)(CO)C5CC[C@]43C)C2C1 (stereo partly drawn) was read as Methyltransferases active.
Screening Cc1cc(NC2CCCCC2)nc(-n2nc(C)cc2C)n1 returned Methyltransferases inactive.
CC1(C(=O)NC2CCCCC2)Cn2c(cc3sccc32)C(=O)N1CCCc1ccccc1 (stereo not drawn) was read as Methyltransferases inactive.
`Cc1c(Cl)cccc1N1C(=O)c2cc3occc3n2CC1(C)C(=O)NC1CCCCCCC1` (stereo not drawn) gave Methyltransferases inactive.
CCCn1c(=O)c2cc(Cl)ccc2n2c(=O)n(Cc3ccc(F)cc3)nc12 was read as Methyltransferases inactive.
For Cc1cc(C)cc(NC(=O)CCc2nnc3n(Cc4ccc(Cl)cc4)c(=O)c4ccccc4n23)c1 the results were Methyltransferases inactive.
Screening CC(C)CCN1C(=O)c2ccccc2CC1(C)C(=O)NC1CCCCCC1 (stereo not drawn) returned Methyltransferases inactive.
Screening CC(C)Oc1ccc(CNC(=O)c2cc3n(n2)CC(C)(C(=O)NC2CCCCCC2)N(C)C3=O)cc1 (stereo not drawn) returned Methyltransferases inactive.
CC(C)c1ccc(CC(=O)N2CCCc3ncc(C(=O)NCCc4c[nH]c5ccccc45)cc32)cc1 was read as Methyltransferases inactive.
For CCOC(=O)c1cnc2ccc(C)cc2c1Nc1cccc(C)c1 the results were Methyltransferases inactive.
Screening Cc1ccc2c(c1)C1C=CCC1C(c1ccccc1Cl)N2 (stereo not drawn) returned Methyltransferases inactive.
CNC(=O)CN1CCC(Oc2cc3c(Nc4cccc(Cl)c4F)ncnc3cc2OC)CC1 was read as Methyltransferases active.
For O=c1[nH]c(=S)[nH]c(-c2ccccc2)c1Cc1c(O)ccc2ccccc12 the results were Methyltransferases active.
`CC1(C(=O)NC2CCCC2)Cn2c(nc3ccccc32)C(=O)N1CCc1ccc(Cl)cc1` (stereo not drawn) gave Methyltransferases inactive.
Screening CC1CCC(NC(=O)C2(C)Cn3c(cc4sccc43)C(=O)N2Cc2ccc(Cl)cc2)CC1 (stereo not drawn) returned Methyltransferases inactive.
`COc1ccc(C)cc1N1C(=O)Cn2cccc2C1C(=O)NC1CCC(C)CC1` (stereo not drawn) gave Methyltransferases inactive.
COc1ccc(/C=C/C(=O)O[C@@H]2[C@@H](O[C@@H]3O[C@H](CO)[C@@H](O)[C@H](O)[C@H]3O)[C@@H](O)[C@H](O[C@H]3C4C=CO[C@@H](O[C@@H]5O[C@H](CO)[C@@H](O)[C@H](O)[C@H]5O)C4[C@@]4(CO)O[C@@H]34)O[C@H]2C)cc1 (stereo partly drawn) was read as Methyltransferases inactive.
For COC(=O)c1cc2n(n1)CC(C)(C(=O)NC1CCCCC1)N(c1cccc(C)c1C)C2=O (stereo not drawn) the results were Methyltransferases inactive.
Screening COC(=O)CCSC/C=C(\C)CCn1cc(CCc2ccc(-c3ccccc3)cc2)nn1 returned Methyltransferases active!.
`CCc1cc2c(cc3n2CC(C)(C(=O)NC2CCCCC2)N(Cc2ccccc2)C3=O)s1` (stereo not drawn) gave Methyltransferases inactive.
Screening c1ccc(CCCN2CC[C@H](c3nc4ccccc4s3)C2)cc1 returned Methyltransferases inactive.
Screening CCOC(=O)c1cc2n(n1)CC(C)(C(=O)NC1CCCCCC1)N(Cc1ccccc1F)C2=O (stereo not drawn) returned Methyltransferases inactive.
